Assay results taken from PubChem BioAssay (NCATS).
Values without a mark were called inactive. Calls come from the whole dose curve; as a rule, active = well fitted inhibition curve with a large enough effect; inconclusive = small, poorly fitted or top-dose-only effect; inactive = no such curve, though single readings can be large or run the other way.

Target: Single-stranded DNA cytosine deaminase (Homo sapiens) (UniProt Q9GZX7)
Assay: Validation qHTS assay for inhibitors of Activation Induced Cytidine Deaminase (AID): AID signal (AID 1347429)
Details: Recombinant AID, FRET ssDNA deamination with UDG, fluorescence; series mostly up to 115 µM; activity change, negative = inhibition: at the top concentration
Text: Assay Provider (PI) Patricia Gearhart Ph.D. National Institute on Aging National Institute of Health (NIH), Bethesda, MD Assay Provider (PI) Rahul Kohli Ph.D. Perelman School of Medicine University of Pennsylvania, Philadelphia, PA Activation-Induced Deaminase (AID) is a cytosine deaminase which converts cytosine into uracil within stretches of ssDNA. The presence of uracil in DNA initiates a cascade of mutagenic DNA repair to introduce point mutations and DNA double strand breaks. Specific targeting of AID to the immunoglobulin heavy chain loci (Igh) promotes mutagenesis in the antibody variable region for somatic hypermutation (SHM) or switch regions leading to class switch recombination (CSR). However, AID also plays a role in accumulating unnecessary mutations across the genome. Mis-targeting of AID results in the initiation of tumor development and leads to greater drug resistance among cancer cells when continually expressed. To identify an AID inhibitor, a small molecule library will be screened in collaboration with NCATS core facility at NIH. To confirm biological function, inhibitors will be examined in an in vitro murine B-cell activation assay and subsequent secondary validation screens. Top molecules will be further screened to identify inhibitory efficacy against a wild type primary splenocytes assay. Using these approaches, we hope to identify a small molecule with great efficacy and low toxicity for use as a molecular probe to further characterize AID's intricacies, or even as a therapeutic. A FRET based analysis of cytosine deamination, was developed to identify potential inhibitors of AID catalytic activity. This screen has two signal output, Read 1 evaluates the AID inhibition response. The second readout (Read 2) evaluates UDG response and is uses as a counterscreen to exclude false positive inhibitors. Inhibition in AID and inactivity in the UDG signal is the desired outcome for this assay.
PROTOCOL TABLE SEQUENCE No. (e.g., 1, 2, 3, etc.); […] (e.g., Cells, Incubation, Reagent, etc.); VALUE; DESCRIPTION 1a; Reagent; 3 uL; [4/3x] […] 250 nM DJC20 / 250 nM DJC23 [Substrate] 5; Time; 4 hr; incubation at room temperature 6; Reagent; 4 uL; [2x] 250 mM NaOH 7; Time; 15 sec; centrifuge at 1000 rpm 8; Time; 30 min; incubation at room temperature 9a; Detection; fluorescence (Read 1: AID); EnVision (PerkinElmer) plate reader, 540 excitation and 590 emission filters 9b; Detection; fluorescence (Read 2: UDG); EnVision (PerkinElmer) plate reader, 560 excitation and 665 emission filters NOTES (numbers refer to sequence above) 1a; Reagents were dispensed in a medium-binding black solid-bottom Greiner plates (789176F) using a BioRptr liquid dispenser. Dispense 3 uL of [4/3x] 1 uM AID (provided by Kohli lab) and [4/3x] 2 U/mL UDG (NEB M0280L) into columns 1, 2, 5 to 48. 1b; Dispense 3 uL of [4/3x] 2 U/mL UDG into column 3. 1c; Dispense 3 uL of [4/3x] 1 uM AID into column 4. 2a; Compound ([…] [uM] (0.64; 3.2; 16; 80; 400; 2,000; 10,000; 20,000) double pin-transferred (Dip Factor = 2) using the Kalypsys (Wako USA) pintool equipped with a 1536 pinhead for a final concentration range of 7.32 nM - 114 uM. 2b; 10 mM Aurintricarboxylic Acid (Sigma A1895) (ATA, 8-point, n = 2, 1:2.5 dilution in column 2) double pin-transferred (Dip Factor = 2) using the Kalypsys (Wako USA) pintool equipped with a 1536 pinhead for a [final] range of 186 nM - 114 uM. 3; Room temperature incubation. 4; Dispense 1 uL of substrate mixture from the Kohli lab [4x] […] DJC20 and [4x] 250 nM DJC23 into columns 1 to 48 . 5; Room temperature incubation. 6; Dispense 4 uL of substrate mixture [2x] 250 mM NaOH into columns 1 to 48. 7; Centrifugation step to remove bubbles. 8; Room temperature incubation 9a; Fluorescence signal (column label AID) was read using the EnVision plate reader. Excitation filter = 540(8) nm, barcode = 311; Emission filter = 590(20) nm, barcode = 217; Mirror = D555, barcode = 405. […]
% is set by controls: 0 for no effect and ±100 for the full control effect.

Chain of Single-stranded DNA cytosine deaminase (Homo sapiens) (Q9GZX7 whole entry, looked up): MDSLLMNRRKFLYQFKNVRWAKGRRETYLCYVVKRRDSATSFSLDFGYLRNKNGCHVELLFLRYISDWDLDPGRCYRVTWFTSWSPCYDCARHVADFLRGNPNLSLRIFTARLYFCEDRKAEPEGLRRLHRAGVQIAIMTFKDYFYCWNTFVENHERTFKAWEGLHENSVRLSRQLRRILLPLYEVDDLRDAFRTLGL

SMILES | activity change, negative = inhibition [%]
CN1C2CCC1CC(OC(=O)C(O)c1ccccc1)C2 (stereo not given) | 7.84
C=CC(=O)c1ccc(CCCCCC)cc1 | 3.8
NO | -21.7
NC[C@@H]1O[C@H](C23CC4CC(CC(C4)C2)C3)Cc2c1ccc(O)c2O | 30
CCCCCCCCc1ccc(-c2ccc(C(=O)O)cc2)cc1 | -6.73
CCCCCCCCCCCCCCCCCC(=O)OC(CC(=O)O)C[N+](C)(C)C (stereo not given) | -1.84
CCOC(=O)N1CCN(/[N+]([O-])=N/Oc2ccc([N+](=O)[O-])cc2[N+](=O)[O-])CC1 | 20.2
O=C(Nc1ccccc1)c1cc([N+](=O)[O-])ccc1Cl | -4.5
CN1[C@@H](CC(=O)c2ccccc2)CCC[C@H]1C[C@H](O)c1ccccc1 | 11.9
Oc1ccccc1O | 23.2
CCCCN1CCC(n2c(=O)[nH]c3ccccc32)CC1 | 22.1
O=[N+]([O-])c1ccc2c(c1)S(=O)(=O)C=C2 | 8.9
COc1ccccc1CNCCCCCCNCCCCCCCCNCCCCCCNCc1ccccc1OC | 121
C=CC(N)CCC(=O)O (stereo not given) | 0.464
O=P(O)(O)C(Cl)(Cl)P(=O)(O)O | 7.71
O=C(O)CCCC[C@@H]1CCSS1 | 21.8
CNC(=O)[C@H]1O[C@@H](n2cnc3c(NCc4cccc(I)c4)ncnc32)[C@H](O)[C@@H]1O | 9.02
NC(N)=NC(=O)c1nc(Cl)c(N2CCCCCC2)nc1N | 20.9
Cc1cc2c(cc1Cl)N(C(=O)Nc1ccc(Oc3cccnc3C)nc1)CC2 | 13.5
Nc1nc(SCc2ccc([N+](=O)[O-])cc2)c2ncn([C@@H]3O[C@H](CO)[C@@H](O)[C@H]3O)c2n1 | 10.5

SMILES | activity change, negative = inhibition [%]
NCCCS(=O)(=O)O | 12.2
O=C1/C(=C/c2ccsc2)CC/C1=C\c1cccs1 | 19.1
CC(C)NC[C@H](O)COc1cccc2[nH]ccc12 | 213
C#CCN1C(C)=C(C(=O)OC)C(c2cccc([N+](=O)[O-])c2)C(C(=O)OCC)=C1C (stereo not given) | -4.62
CN1CCc2ccccc2Cc2[nH]c3ccccc3c2CC1 | 112
O=C(c1cc(O)c(O)c([N+](=O)[O-])c1)c1ccccc1F | -7.15
O=C(O)CNC(=O)C(CS)Cc1ccccc1 (stereo not given) | 25.7
O=C(O)[C@@H]1C[C@H](C(=O)O)N1 | 21.4
COc1cc2c(CCNC(C)=O)c[nH]c2cc1Cl | 10.8
CC1CN(S(=O)(=O)c2cccc3cnccc23)CCN1 (stereo not given) | 37.4
N#C/C(=C\c1ccc(-c2cc(Cl)ccc2Cl)o1)C(=O)Nc1cccc2ncccc12 | -11.1
CCCCCCCCCCCCCCCC(=O)OC(CC(=O)O)C[N+](C)(C)C (stereo not given) | 11.2
Fc1cccc(/C=N/N=C/c2cccc(F)c2)c1 | 12.7
CNc1ncnc2c1ncn2[C@@H]1O[C@H](CO)[C@@H](O)[C@H]1O | 15.7
Cc1ccc(S(=O)(=O)/C=C/C#N)cc1 | 20.6
O=C1O/C(=C/Br)CCC1c1cccc2ccccc12 (stereo not given) | -14.7
CC(=O)N[C@H](C(=O)O)C(C)(C)SN=O | 16.9
Cn1c(=O)c2[nH]c(-c3ccccc3)nc2n(C)c1=O | 17.5
CC(C)ON([C@@H](C(=O)NO)C(C)C)S(=O)(=O)c1ccc(-c2ccccc2)cc1 | 10.7
C[N+]1(C)CCC(OC(=O)C(c2ccccc2)c2ccccc2)CC1 | 13
